BAZ2B block: qHTS Assay for Inhibitors of BAZ2B | 360,000 compounds, 4.4% hits | AlphaScreen BAZ2B-H3K14Ac peptide displacement | Bromodomain adjacent to zinc finger domain protein 2B (Homo sapiens), Q9UIF8 | Potency, µM (highest dose often 114 µM), for the others: at the top dose activity change, negative = inhibition, most hits filed as inhibitors; further: on the % scale 0 is the no-effect control and ±100 the full control effect; nearly all actives have a fitted effect of over 60% in size
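AlphaScreen displacement: compounds (up to 110uM) incubated 30 min at room temperature with a preformed 50 nM BAZ2B/50 nM biotinylated H3K14Ac peptide complex in PBS pH 7.4 with Tween-20. Donor and acceptor beads at 10 ug/mL final added, 20 min light-protected before reading.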
JMJD2A Tudor inh: qHTS Assay for Inhibitors of JMJD2A-Tudor Domain. Lysine-specific demethylase 4A (Homo sapiens), O75164. AlphaScreen JMJD2A-Tudor / H3K4me3 peptide binding. Potency, µM (doses to about 114 µM), without a hit: at the highest dose activity change, negative = inhibition, hits mostly inhibitors. 390,000 compounds, 4.4% hits. AID 504339, 2011; further: on the % scale 0 is the no-effect control and ±100 the full control effect; nearly all actives have a fitted effect of over 50% in size
Target sequence (O75164 whole entry, looked up, the tested form may be a part): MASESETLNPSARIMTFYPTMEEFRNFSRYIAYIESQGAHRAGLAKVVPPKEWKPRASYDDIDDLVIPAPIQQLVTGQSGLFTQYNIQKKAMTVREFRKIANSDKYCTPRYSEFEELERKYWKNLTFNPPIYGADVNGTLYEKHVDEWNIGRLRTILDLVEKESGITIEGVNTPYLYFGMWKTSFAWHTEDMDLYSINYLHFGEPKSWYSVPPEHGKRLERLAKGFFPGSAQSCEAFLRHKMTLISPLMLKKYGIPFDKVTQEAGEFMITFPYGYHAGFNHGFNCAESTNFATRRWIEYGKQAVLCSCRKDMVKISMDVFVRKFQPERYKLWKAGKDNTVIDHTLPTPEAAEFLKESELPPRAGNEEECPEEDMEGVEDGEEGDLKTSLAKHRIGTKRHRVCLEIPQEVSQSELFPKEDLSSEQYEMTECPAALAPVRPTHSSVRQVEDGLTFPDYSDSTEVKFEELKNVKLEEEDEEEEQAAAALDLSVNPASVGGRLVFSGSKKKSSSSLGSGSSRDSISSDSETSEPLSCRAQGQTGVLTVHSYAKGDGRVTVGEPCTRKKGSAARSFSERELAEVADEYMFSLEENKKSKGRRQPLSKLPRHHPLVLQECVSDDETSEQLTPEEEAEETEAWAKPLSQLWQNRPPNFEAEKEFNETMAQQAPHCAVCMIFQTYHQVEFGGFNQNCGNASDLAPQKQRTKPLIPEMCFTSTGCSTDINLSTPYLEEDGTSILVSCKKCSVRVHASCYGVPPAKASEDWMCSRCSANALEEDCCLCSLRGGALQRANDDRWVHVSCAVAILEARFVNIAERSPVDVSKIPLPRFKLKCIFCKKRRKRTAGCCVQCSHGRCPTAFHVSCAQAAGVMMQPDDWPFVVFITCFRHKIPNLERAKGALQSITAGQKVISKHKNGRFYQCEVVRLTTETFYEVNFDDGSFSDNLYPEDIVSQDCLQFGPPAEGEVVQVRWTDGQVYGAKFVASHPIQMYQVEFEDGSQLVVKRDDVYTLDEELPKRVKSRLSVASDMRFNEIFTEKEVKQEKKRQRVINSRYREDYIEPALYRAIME
G9a block: qHTS Assay for Inhibitors of Histone Lysine Methyltransferase G9a; Histone-lysine N-methyltransferase EHMT2 (Homo sapiens), Q96KQ7; G9a H3K9 monomethylation, AlphaScreen, 2 h; Potency, µM (series often up to 102 µM), inactives show top-dose activity, negative = inhibition, hits mostly inhibitors; 350,000 compounds, 8.8% hits; further: on the % scale 0 is the no-effect control and ±100 the full control effect; nearly all actives have a fitted effect of over 75% in size
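Signal arises when biotinylated H3K9 peptide, once monomethylated, bridges streptavidin donor and antibody-captured acceptor beads. Enzyme at 20 nM was preincubated 15 min with test compounds; peptide 500 nM and SAM 20 uM then reacted for 2 h.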
L3MBTL1 inh: qHTS Assay for the Inhibitors of L3MBTL1. Potency, µM (series often up to 57.1 µM), without a hit: top-dose activity, negative = inhibition, actives largely listed as inhibitors. 230,000 compounds, 0.66% hits. Lethal(3)malignant brain tumor-like protein 1 (Homo sapiens), Q9Y468. AlphaScreen L3MBTL1–H3K9me1 peptide binding; further: on the % scale 0 is the no-effect control and ±100 the full control effect; nearly all actives have a fitted effect of over 60% in size
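L3MBTL1 (50 nM) pre-complexed 30 min with biotinylated H3(1-15)K9me1 peptide (75 nM), then compounds added for 30 min at room temperature; AlphaScreen streptavidin donor/nickel chelate acceptor beads (10 ug/mL final) read after 30 min dark incubation.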
HP1b binding inh: HTS for Inhibitors of HP1-beta Chromodomain Interactions with Methylated Histone Tails; Chromobox protein homolog 1 (Homo sapiens), P83916; AlphaScreen HP1-beta / biotin-H3K9me3 peptide binding; Potency, µM (highest dose often 114 µM), for inactives: at the top dose activity change, negative = inhibition, most hits filed as inhibitors; 390,000 compounds, 0.56% hits; AID 540317, 2011; further: nearly all actives have a fitted effect of over 70% in size
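Compound inhibition of the preformed complex between 50 nM HP1-beta and 50 nM biotinylated H3K9me3 peptide was read by AlphaScreen. Buffer was PBS pH 7.4 with 0.01% Tween-20. Incubations ran 30 min at room temperature, with 10 ug/mL donor/acceptor beads.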
Numbers without * were called inactive; u = inconclusive; x = not tested or not shown; ! = a repeat was not active; [ ] = dose if it differs, or a comment. Hits are enriched below; roughly 11% of the tested compounds scored in any of these assays. The call rests on the fitted dose curve; in most records, active means well fitted inhibition curve with a large enough effect; inconclusive means small, poorly fitted or top-dose-only effect; inactive means no such curve, though single readings can be large or run the other way. Potency means the concentration at half of the fitted maximal effect.

SMILES	BAZ2B block	JMJD2A Tudor inh	G9a block	L3MBTL1 inh	HP1b binding inh
C/C(=N\N=C1\NC(=O)CC(C(=O)O)S1)c1cccs1 (centres undefined)	-7.8%	3.3%	-8.9%[0.0925 µM]	4.1%	16.3%
c1cnc2ccc(-c3ccc4ncccc4c3)cc2c1	0.4%	-25.7%	22.3%[0.501 µM]	-2.4%[2.29 µM]	37.6%
CCOC(=O)C(NS(=O)(=O)c1ccccc1)(C(F)(F)F)P(=O)(OCC(C)C)OCC(C)C (centres undefined)	2.3%	-15.8%	10µM*	x	13.2%
O=C1OC/C(=C(/O)c2ccc(Cl)cc2)C1=O	-36.2%	-13.3%	39.8µM*	8.4%	60.7%
CCC(C)N(C(=O)COC(=O)c1cc([N+](=O)[O-])ccc1N1CCOCC1)C1CCS(=O)(=O)C1 (centres undefined)	11.1%	-15.5%	-1.9%	-5.3%	4.7%
COc1ccc(OC)c(S(=O)(=O)N2CCN3CCCC3C2)c1 (centres undefined)	-15.7%	-18.6%	-10.4%	-1.4%	19.0%
Cc1cc(C)c(C(=O)C(C)OC(=O)c2ccccn2)cc1C (centres undefined)	79.4µM*	50.1µM*	u	x	8.5%
O=C(CCN1CCN(c2ccccc2)CC1)N/N=C/c1ccc(O)c(O)c1O	8.91µM*	39.8µM*	8.91µM*	5.62µM*	28.2µM*
CCC(C)NC(=O)C1CCN(CCCc2ccccc2)CC1 (centres undefined)	50.1µM*	10µM*	14.1µM*	5.8%	-28.0%
COc1ccc(CCNC(=O)/C=C/c2ccco2)cc1OC	-26.6%	-16.1%	14.1µM*	-7.2%	-15.1%
C[C@H](NC(=O)c1nc[nH]c1C(=O)NC1CCNCC1)C(=O)OC(C)(C)C	50.1µM*	-22.0%	u	2.7%	30.4%
c1ccc2c(c1)CCN(c1nc3ccccc3n3cnnc13)C2	-1.5%	u	50.1µM*	x	6.4%
COc1ccc(N2CCN(C3CCCN(Cc4ccc(F)cc4Cl)C3)CC2)cc1 (centres undefined)	u	u	70.8µM*	-8.7%	-29.7%
Cc1ccc(NC(=O)CN(C)C(=O)CSc2nncn2C)cc1	-0.3%	-14.0%	-22.7%[59 µM]	x	12.7%
O=C(CCNC(=O)c1ccccc1Cl)Nc1nc2ccc(F)cc2s1	-15.6%	-2.0%	-0.7%[12.7 µM]	3.6%	54.1%
CC(C)(C)OC(=O)n1cccc1/C=C1\c2ccccc2C(=O)N1c1ccccc1	x	63.1µM*	x	x	-37.5%
COc1ccccc1NC(=O)N1CCN(CCc2ccccc2)CC1	-13.6%	-21.8%	x	x	16.7%
CCOc1ccc(OCC)c(NC(=O)Cn2nc(CC)n3c(cc4sccc43)c2=O)c1	-4.2%	-14.9%	-23.7%[59 µM]	x	10.9%
Cc1nc(C(C)NC(=O)c2ccc(OC3CCN(Cc4ccccn4)CC3)cc2)c(C)s1 (centres undefined)	79.4µM*	-33.6%	7.4%	x	58.6%
COc1ccc(N2CCN(CC(=O)N3CCC(C)CC3)CC2)cc1	-2.7%	-19.3%	u	-1.3%	-1.2%
CCOc1ccc(NC(C)c2cc(Cl)ccc2O)cc1 (centres undefined)	35.5µM*	u	39.8µM*	u	u
CCOc1cc(/C=C2/C(=N)N3C(=NC2=O)SN=C3S(C)(=O)=O)ccc1OC(=O)c1ccco1	50.1µM*	u	5.8%[0.0925 µM]	x	4.9%
CCc1ccc(C2=CSC3=NCCN23)cc1	1.7%	-18.8%	-15.0%	x	32.6%
Cc1cc(SCC(=O)N/N=C/c2ccc(O)c(O)c2)c(C)cc1Br	u	-34.2%	25.1µM*	x	-5.8%
O=C(Cn1c(=O)oc2ccccc21)Nc1n[nH]c(=S)s1	-25.2%	3.55µM*	1.26µM*	-15.5%	u
SMILES	BAZ2B block	JMJD2A Tudor inh	G9a block	L3MBTL1 inh	HP1b binding inh
Cc1ccc(O)c(N=Nc2ccccc2)n1	x	u	11.2µM*!	x	-25.5%
CCOC(=O)CC1C(=O)NCCN1C(=O)c1cc2c(=O)n3cccc(C)c3nc2s1 (centres undefined)	2.4%	-27.5%	u	x	23.5%
COc1ccc(NC(=O)C2CCCN2c2ccc(OC)c(OC)c2)cc1OC (centres undefined)	-0.3%	-13.0%	70.8µM*	-2.2%	22.9%
O=C1COc2ccc(-c3csc(=Nc4ccc(OC(F)F)cc4)n3CC3CCCO3)cc2N1 (centres undefined)	u	u	27.1%[0.501 µM]	-20.7%	-15.1%
CCOC(=O)N1CCN(C(=O)c2ccc3c(SCC(=O)O)c4c(nc3c2)CCCC4)CC1	-3.4%	-16.7%	39.8µM*	6.9%	36.3%
CN1CCN(CC(=O)N2c3ccccc3C(=O)Nc3cccnc32)CC1	10.9%	x	29.9µM*!	11.7%	x
Cc1cc(C)cc(NC(=O)N2CCN3CCCCC3C2)c1 (centres undefined)	12.7%	2.1%	u	x	77.0%
COC(=O)C(Cc1c[nH]c2ccccc12)NC(=O)c1cc(-c2ccc(OC)c(OC)c2)oc1C (centres undefined)	-4.4%	50.1µM*	50.1µM*	-14.9%	-38.8%
COc1cccc(C(=O)Nc2cccc(-c3nc4ncccn4c3C)c2)c1	-37.0%	-5.8%	1.2%[59 µM]	x	16.3%[57 µM]
Fc1ccc(-c2nc(-c3cccs3)[nH]c2-c2ccc(F)cc2)cc1	44.7µM*	u	u	-20.7%	-15.8%
OC(CNc1ccccc1)Cn1ccc2ccccc21 (centres undefined)	35.5µM*	3.98µM*	31.6µM*	-23.9%	u
Cn1nc(C(C)(C)C)c(NC(=O)c2cccs2)c1C(C)(C)C	-0.5%	3.8%	8.4%	0.4%	24.6%
COc1ccc(CNC(=O)CN2CCC(NC(=O)c3cccc(OC)c3)CC2)cc1	x	1µM*	x	x	-32.8%[57 µM]
COc1ccc(CNC(=O)c2ccc3c(c2)NC(=O)C(CS(=O)(=O)Cc2ccccc2Cl)N3)cc1 (centres undefined)	7.9%[57.1 µM]	-29.8%	11.2µM*	x	-7.9%
N#Cc1cc2c(nc1SCC(=O)O)CCCCC2	-25.5%	5.4%	x	-10.4%	91.3%
CCC(C)Sc1oc(-c2ccco2)nc1S(=O)(=O)c1ccc(C)cc1 (centres undefined)	59.7%	-0.7%	54.0%[59 µM]	x	83.1%
CCOc1ccc(N(C)c2ccc(/C=C3/SC(=S)NC3=O)cc2)cc1	50.1µM*	3.55µM*	x	-21.8%	u
O=C(c1ccc2c(c1)N(Cc1cccc(Cl)c1)C(=O)c1ccccc1S2(=O)=O)N1CCC(Cc2ccccc2)CC1	0.0%	-23.7%	-4.4%[59 µM]	x	12.9%
COc1cc(CN(C)Cc2ccccc2)cc(OC)c1O	2.2%	-16.1%	8.91µM*	x	25.7%
CNS(=O)(=O)c1cn(CC(=O)N2CCN(c3cc(C)ccc3C)CC2)cc1S(=O)(=O)NC	-3.4%	-10.7%	-0.9%[59 µM]	x	38.9%
CCC(=O)N1c2ccc(S(=O)(=O)NCc3ccc(F)cc3)cc2CC1C (centres undefined)	x	1.3%	19.6%[59 µM]	x	56.3%
COc1ccc2c(c1)oc(=O)c1c3ccccc3[nH]c21	-11.0%	u	-2.5%[59 µM]	34.8%	10.7%
O=c1[nH]c2ccc(Cl)cc2c(-c2ccccc2)c1CN1CCOCC1	-8.9%	u	35.5µM*	-3.6%	2.3%
CCC1=NN(C(=O)c2ccc(Br)cc2)C(O)(c2ccccc2)C1 (centres undefined)	50.1µM*	-31.9%	18.4%	-29.4%	18.0%
CSc1ccc(CNC(=O)Cn2c(-c3cccs3)cc3cc(F)ccc32)cc1	3.8%	-1.7%	7.7%[59 µM]	x	41.8%
Cc1ccc2nc(-c3ccccn3)c(Nc3ccc(F)cc3)n2c1	5.62µM*	u	12.1%[59 µM]	x	26.1%
